Laboratory results published in PubChem BioAssay.
Calls of active or inactive are those of the source. Unless noted, no rule for the calls is given here.

Key:
[1] = test system: Wnt5a (protein binding on small-molecule microarray); assay: small molecules binding Wnt5a protein – biophysical, small-molecule microarray, 635/667 nm fluorescence, primary screen (AID 1142); conditions: 635 nm fluorescence, higher = more signal;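 also: fluorescence read at 667 nm with signal to noise per printed feature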
[2] = ATP-based viability of Huh7 replicon cells – cell-based, CellTiter-Glo luminescence, basal, 48 h, cytotoxicity control for HCV replication inhibitor project, primary screen (AID 1143); conditions: higher = more signal, called active from +8 up or from −8 down;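 also: Huh7 hepatoma cells carrying a hepatitis C replication reporter with no stimulus; test concentration not given here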
[3] = Pseudomonas biofilm growth suppression – PAO1 strain, BacTiter-Glo luminescence, LB-PBS, primary screen (AID 1144); conditions: P. aeruginosa PAO1 biofilm, 12 h, higher = more signal
[4] = basal CRE-LacZ reporter activity in PC12 – cell-based, unstimulated, primary screen (AID 1145); conditions: no forskolin, luminescence, 4.5 h, higher = more signal, called active from +8 up or from −8 down
[5] = forskolin-driven CRE-LacZ activity in PC12 – cell-based, CRE-LacZ reporter, forskolin-stimulated, primary screen (AID 1146); conditions: luminescence, 4.5 h, higher = more signal, called active from +8 up or from −8 down;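 also: PC12 cells with 6xCRE LacZ reporter stimulated by forskolin 10 µM; beta-galactosidase reporter signal reflecting CREB driven transcription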
[6] = biological target: Streptavidin (Streptomyces avidinii) (UniProt P22629); assay: compounds binding control protein streptavidin – biophysical, small-molecule microarray, 635/667 nm fluorescence, artefact control for SMM compound annotation, primary screen (AID 1147); conditions: higher = more signal;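 also: signal reflects streptavidin binding to arrayed compounds as a control protein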
Chain of Streptavidin (Streptomyces avidinii) (P22629 whole entry, looked up): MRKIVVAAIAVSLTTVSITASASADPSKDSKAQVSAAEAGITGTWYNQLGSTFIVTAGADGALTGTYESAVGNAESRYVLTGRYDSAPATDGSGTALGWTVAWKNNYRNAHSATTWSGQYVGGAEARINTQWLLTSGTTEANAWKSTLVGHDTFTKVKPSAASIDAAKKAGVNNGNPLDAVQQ

[7] = probe aInhba binding on compound microarray – biochemical, small-molecule microarray, 635/667 nm fluorescence, primary screen (AID 1148); conditions: higher = more signal;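 also: score merges 667nm spot fluorescence with signal-to-noise for antibody binding to printed compounds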
Torsin-1A (Homo sapiens) [8] = biological target: Torsin-1A (Homo sapiens) (UniProt O14656); assay: TOR1A wild-type binding on microarray – cell lysate, small-molecule microarray, lysate, 635/667 nm, primary screen (AID 1149); conditions: COS7 hTOR1A-WT lysate, 635 nm fluorescence, higher = more signal
Chain of Torsin-1A (Homo sapiens) (O14656 whole entry, looked up): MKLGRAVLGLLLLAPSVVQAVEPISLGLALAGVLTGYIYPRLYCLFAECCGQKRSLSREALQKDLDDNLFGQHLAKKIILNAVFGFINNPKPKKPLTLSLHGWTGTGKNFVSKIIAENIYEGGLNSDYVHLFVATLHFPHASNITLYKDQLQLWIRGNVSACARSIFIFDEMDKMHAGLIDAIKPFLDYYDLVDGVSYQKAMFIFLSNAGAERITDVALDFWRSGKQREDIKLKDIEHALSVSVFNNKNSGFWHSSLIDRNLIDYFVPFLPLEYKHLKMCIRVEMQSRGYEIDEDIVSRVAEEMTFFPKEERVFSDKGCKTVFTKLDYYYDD

Torsin-1A (Homo sapiens) [9] = biological target: Torsin-1A (Homo sapiens) (UniProt O14656); assay: torsin A mutant lysate binding on microarrays – cell lysate, small-molecule microarray, COS7 lysate, 635/667 nm fluorescence, primary screen (AID 1150); conditions: COS7 hTOR1A mutant lysate, 635 nm fluorescence, higher = more signal;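 also: score pools 667 nm emission and signal to noise measuring lysate protein binding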
[10] = test system: Sonic hedgehog protein (Shh); assay: Sonic hedgehog microarray binding compounds – biochemical, small-molecule microarray, 635/667 nm fluorescence, primary screen (AID 1151); conditions: 635 nm fluorescence, higher = more signal;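 also: Shh protein binding to compounds spotted on small-molecule microarray slides; score combines spot fluorescence intensity with signal-to-noise across triplicate slides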

SMILES | composite z-score [1] | z-score [2] | z-score [3] | z-score [4] | z-score [5] | composite z-score [6] | composite z-score [7] | composite z-score (Torsin-1A (Homo sapiens) [8]) | composite z-score (Torsin-1A (Homo sapiens) [9]) | composite z-score [10]
O=C1NC(=O)C2C1C=CC(C(O)c1ccc(I)cc1)N2Nc1ccc(Cl)cc1Cl (stereo not given) | 0.372 | -1.58 (inactive) | -1.74 (inactive) | 1.77 (inactive) | -0.299 (inactive) | 1.34 | 0.337 | 0.0137 | 0.303 | -0.366
O[C@@H](Cc1ccccc1)[C@@H](/C=C/C1CC1)NCc1cccc(Cl)c1 | -1.11 | -3.2 (inactive) | -0.852 (inactive) | 4.76 (inactive) | -0.426 (inactive) | -1 | -0.21 | -1.12 | -0.447 | -1
C=C(CCCC)/C(=C/C[C@H](OC(=O)c1ccncc1)c1ccc(OCCO)cc1)c1cc(C(=O)OC)ccc1OC | 0.355 | -4.81 (inactive) | 0.282 (inactive) | 5.11 (inactive) | -0.366 (inactive) | 0.0399 | 0.0104 | 0.404 | 0.102 | 1.96
NCCCCCNC(=O)[C@H]1C[C@H]2C(=O)N[C@@H](Cc3ccccc3)C(=O)N2[C@H]1c1cccc(OCCO)c1 | -0.0768 | -0.535 (inactive) | -0.2 (inactive) | 1.49 (inactive) | -0.389 (inactive) | 0.951 | 0.205 | 0.5 | 0.71 | 0.102
COCCOC(=O)N1C(=O)[C@@]2(c3cc(C#CC4(O)CCCCCC4)ccc31)[C@H](c1ccccc1OCCO)N1[C@H](c3ccccc3)[C@H](c3ccccc3)OC(=O)[C@H]1[C@@H]2C(=O)N1CCc2cc(OC)c(OC)cc2C1 | 0.305 | -3.17 (inactive) | -0.665 (inactive) | -1.29 (inactive) | 1.03 (inactive) | 0.738 | -0.0496 | 0.0651 | 0.336 | 1.11
CC(C)NC(=O)[C@@]1(Cc2ccccc2I)c2ccccc2C(=O)N(Cc2ccccc2Cl)[C@H]1c1ccc(CO)cc1 | 0.361 | -2.21 (inactive) | 0.5 (inactive) | -0.464 (inactive) | -0.0764 (inactive) | 0.746 | -0.0557 | 0.214 | 0.891 | 1
O=C(CS)NCCCCCNC(=O)[C@H]1C[C@H]2C(=O)NCC(=O)N2[C@H]1c1ccc(O)cc1 | -0.55 | -0.173 (inactive) | -0.196 (inactive) | -1.49 (inactive) | -0.684 (inactive) | -1.11 | -0.264 | -0.518 | 0.113 | 0.0174
COc1ccccc1CN1C(=O)c2ccccc2[C@@]2(Cc3ccccc3N(CCCN(C)C)C2=O)[C@@H]1c1ccc(CO)cc1 | -0.0961 | -4.71 (inactive) | -0.516 (inactive) | -0.0243 (inactive) | -0.926 (inactive) | 0.224 | -0.19 | -0.0118 | 0.0265 | 0.243
CN1CCC(CCCO)=CC1c1cccs1 (stereo not given) | -0.142 | 0.504 (inactive) | 0.519 (inactive) | -0.145 (inactive) | 1.84 (inactive) | -0.131 | -0.128 | -0.214 | -0.122 | 0.834
COC(=O)C(CC#Cc1ccc2c(c1)[C@]1(C(=O)N2)[C@H](c2ccccc2OCCO)N2[C@H](c3ccccc3)[C@H](c3ccccc3)OC(=O)[C@H]2[C@@H]1C(=O)O)C(=O)OC | 0.231 | -0.323 (inactive) | -0.367 (inactive) | -0.375 (inactive) | 1.86 (inactive) | 0.517 | 0.29 | 0.19 | 1.14 | 0.279
CC(=O)n1cc(C(O)C2C=CC3C(=O)NC(=O)C3N2Nc2ccccn2)c2ccccc21 (stereo not given) | 0.109 | 0.713 (inactive) | -0.781 (inactive) | -0.14 (inactive) | 0.593 (inactive) | 0.153 | 0.23 | 0.865 | 0.153 | 0.41
COCCOC(=O)N1C(=O)[C@@]2(c3ccccc31)[C@H](C(N)=O)[C@H]1C(=O)O[C@H](c3ccccc3)[C@H](c3ccccc3)N1[C@@H]2c1ccc(O)cc1 | 0.169 | -2.51 (inactive) | -0.166 (inactive) | -0.375 (inactive) | 0.06 (inactive) | -0.432 | -0.204 | 0.603 | 0.779 | 0.105
COCC(=C=CC[C@H](O)c1ccccc1OCCO)CCO | 0.0821 | -0.231 (inactive) | -0.109 (inactive) | 2.48 (inactive) | 1.01 (inactive) | -0.193 | 0.115 | 0.871 | 0.542 | 1.09
COC(=O)[C@]1(CCC(=O)OC(C)(C)C)N=C(c2ccc(OCCCO)cc2)O[C@@H]1c1ccccc1 | -0.102 | -4.76 (inactive) | 0.314 (inactive) | 2.39 (inactive) | -0.0673 (inactive) | -0.98 | 0.154 | -0.927 | -0.343 | 0.169
O=C(O)C1N=C(c2ccc(OCCCO)cc2)N(c2ccccc2)O1 (stereo not given) | 0.222 | -0.205 (inactive) | 1.3 (inactive) | 0.101 (inactive) | 1.16 (inactive) | 0.926 | -0.166 | 0.666 | 1.72 | 0.287
